Here are results for 13 compounds from PubChem BioAssay (NCI).

Among the test systems are HCT-15 colon; HT29 colon; SNB-75 CNS; SNB-19 CNS; U251 CNS; PC-3 prostate; SK-MEL-5 melanoma; UACC-62 melanoma; LOX IMVI melanoma; SK-MEL-28 melanoma.
What all share (assay): NCI-60 one-dose screen, 48 h (100 = growth as untreated, 0 = no growth, -100 = all killed)
What all share (conditions): 10 µM unless noted

The panel holds about 83,000 compounds, 20% with a hit somewhere; the sample as a whole holds those more often.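 Compound tested at a single concentration for 48 hours in 96-well plates; a percent growth value below 10 was scored as active.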 A number with no mark means an inactive call. Active and inactive are the calls of the source.

Regarding `NS(=O)(=O)c1cc2c(cc1Cl)NC=NS2(=O)=O`, the growth was 102% with HCT-15 colon; 94.7% in the experiment with HT29 colon; 96.3% in the experiment on SNB-75 CNS; 107% in the experiment on SNB-19 CNS; 99.7% with U251 CNS; 100% in the experiment on PC-3 prostate. The growth was 107% with SK-MEL-5 melanoma, 103% in the experiment on UACC-62 melanoma, 99.6% with LOX IMVI melanoma and 108% in the experiment with SK-MEL-28 melanoma.
Take `O=C(O)CCC(=O)OC[C@@H](NC(=O)C(Cl)Cl)[C@H](O)c1ccc([N+](=O)[O-])cc1`: the growth in the experiment on HCT-15 colon is 93.9%; in the experiment on HT29 colon, 95.8%; in the experiment on SNB-75 CNS, 88%; in the experiment with SNB-19 CNS, 99.4%; in the experiment with U251 CNS it was 99.3%; in the experiment on PC-3 prostate it was 87.5%. The growth is 89.8% with SK-MEL-5 melanoma, 98% in the experiment with UACC-62 melanoma, 96.7% in the experiment with LOX IMVI melanoma and 106% in the experiment with SK-MEL-28 melanoma.
Consider `CS(=O)(=O)N1CCN(Cc2cc3nc(-c4cccc5[nH]ncc45)nc(N4CCOCC4)c3s2)CC1` (tested in a mixture with another compound), for which the growth in the experiment on HCT-15 colon is 14.2%; in the experiment on HT29 colon, 9.57% (active); in the experiment with SNB-75 CNS it was -3.36% (active); in the experiment with SNB-19 CNS, 28%; with U251 CNS, 30.5%; in the experiment on PC-3 prostate, 6.61% (active). The growth is -0.161% (active) with SK-MEL-5 melanoma, -13.5% (active) in the experiment on UACC-62 melanoma, 18.8% in the experiment on LOX IMVI melanoma and 10.6% in the experiment on SK-MEL-28 melanoma.
Consider `CC1C(=O)NC2=Nc3ccccc3C(=O)NN21` (stereo not given), for which the growth is 108% with HCT-15 colon; 103% in the experiment on HT29 colon; 86.7% with SNB-75 CNS; 107% in the experiment on SNB-19 CNS; 101% in the experiment on U251 CNS; 92.4% in the experiment with PC-3 prostate. The growth in the experiment with SK-MEL-5 melanoma was 94.5%; in the experiment with UACC-62 melanoma, 92.2%; with LOX IMVI melanoma it was 95.4%; in the experiment with SK-MEL-28 melanoma, 120%.
With `COc1cnc2c(c1)C(=O)c1c-2n(CCCN2CCCC2)c(=O)c2cc(F)ccc12`, the growth in the experiment with HCT-15 colon was -18.9% (active); in the experiment on HT29 colon, -31.2% (active); in the experiment on SNB-75 CNS, -18.9% (active); in the experiment on SNB-19 CNS, 19.7%; in the experiment on U251 CNS it was -19% (active); with PC-3 prostate, 9.68% (active). For the same compound, the growth in the experiment with SK-MEL-5 melanoma is -95.9% (active); in the experiment on UACC-62 melanoma, -27.8% (active); in the experiment with LOX IMVI melanoma, -69.7% (active); in the experiment with SK-MEL-28 melanoma, 27.4%.
`CC(C)N(Cc1ccccc1)c1c(Cl)ssc1=O`: the growth with HCT-15 colon was 108%; in the experiment on HT29 colon, 100%; in the experiment with SNB-75 CNS, 113%; in the experiment on SNB-19 CNS, 101%; with U251 CNS, 102%; in the experiment on PC-3 prostate, 95.9%. Besides, the growth was 104% with SK-MEL-5 melanoma, 93.1% in the experiment on UACC-62 melanoma, 96.3% with LOX IMVI melanoma and 101% in the experiment on SK-MEL-28 melanoma.
In the case of `CC(=O)OC1Oc2cc(C)c(C)cc2-c2oc(=O)c(-c3ccccc3)cc21` (stereo not given), the growth in the experiment with HCT-15 colon was 6.95% (active); in the experiment on HT29 colon, -23.7% (active); in the experiment on SNB-75 CNS, -1.15% (active); in the experiment on SNB-19 CNS it was 26.9%; in the experiment with U251 CNS, 13.2%; in the experiment on PC-3 prostate, -11.4% (active). Further, the growth is 16.7% with SK-MEL-5 melanoma, 14.2% with UACC-62 melanoma, 41.9% with LOX IMVI melanoma and 49% in the experiment with SK-MEL-28 melanoma.
With `COc1ccc(C(=O)COc2ccc(/C=C3\Oc4ccc5ccccc5c4C3=O)cc2)cc1`, the growth in the experiment on HCT-15 colon was 126%; with HT29 colon, 111%; with SNB-75 CNS it was 75.5%; in the experiment on SNB-19 CNS, 85%; in the experiment with U251 CNS it was 99.5%; with PC-3 prostate it was 81%. The growth in the experiment on SK-MEL-5 melanoma is 95.7%; in the experiment with UACC-62 melanoma, 95.9%; with LOX IMVI melanoma, 93.5%; in the experiment with SK-MEL-28 melanoma, 105%.
On to `N#Cc1c(-c2ccc(F)cc2)n2c(nc1=O)SC(=O)C2=O`, for which the growth is 106% in the experiment on HCT-15 colon; 105% with HT29 colon; 83.8% in the experiment on SNB-75 CNS; 103% with SNB-19 CNS; 92.2% in the experiment on U251 CNS; 92.1% in the experiment on PC-3 prostate. For the same compound, the growth was 96.5% in the experiment with SK-MEL-5 melanoma, 80.2% in the experiment with UACC-62 melanoma, 87.3% in the experiment on LOX IMVI melanoma and 102% in the experiment with SK-MEL-28 melanoma.
On to `CN1CCN(c2nc3scc(-c4ccccc4)c3c(=O)[nH]2)CC1`, for which the growth in the experiment on HCT-15 colon was 104%; with HT29 colon, 96.7%; in the experiment with SNB-75 CNS it was 88.4%; in the experiment with SNB-19 CNS it was 96.5%; in the experiment on U251 CNS, 99.4%; in the experiment with PC-3 prostate, 92.9%. Moreover, the growth was 96.7% in the experiment with SK-MEL-5 melanoma, 94.2% with UACC-62 melanoma, 95.9% in the experiment with LOX IMVI melanoma and 104% in the experiment on SK-MEL-28 melanoma.
Turning to `CC1CN(CC(O)c2ccc(Br)cc2)CCO1` (stereo not given), the growth in the experiment on HCT-15 colon is 107%; in the experiment with HT29 colon, 113%; in the experiment with SNB-75 CNS it was 91.4%; in the experiment with SNB-19 CNS, 105%; in the experiment on U251 CNS, 95.8%; in the experiment on PC-3 prostate, 101%. Also, the growth in the experiment on SK-MEL-5 melanoma is 108%; in the experiment with UACC-62 melanoma it was 108%; in the experiment with LOX IMVI melanoma it was 107%; in the experiment with SK-MEL-28 melanoma, 119%.
With `OCc1n(Cc2ccc3ccccc3c2)cc[n+]1Cc1ccc2ccccc2c1`, the growth in the experiment with HCT-15 colon is 100%; with HT29 colon, 36.6%; in the experiment on SNB-75 CNS, 34.8%; in the experiment on SNB-19 CNS it was 44.5%; with U251 CNS, 60%; in the experiment with PC-3 prostate it was 37.8%. In addition, the growth with SK-MEL-5 melanoma was -28% (active); in the experiment with UACC-62 melanoma, 12.8%; in the experiment with LOX IMVI melanoma, 45.4%; with SK-MEL-28 melanoma, 24.9%.
With `O=C1Nc2ccc(C(=O)O)c(O)c2C1=O`, the growth was 110% in the experiment on HCT-15 colon; 117% in the experiment with HT29 colon; 103% with SNB-75 CNS; 107% in the experiment on SNB-19 CNS; 106% with U251 CNS; 95.7% in the experiment on PC-3 prostate. Also, the growth in the experiment on SK-MEL-5 melanoma was 104%; in the experiment on UACC-62 melanoma, 101%; in the experiment with LOX IMVI melanoma, 54.5%; with SK-MEL-28 melanoma it was 111%.
